PfHsp40 yeast: restores yeast growth despite PfHsp40 toxicity; S. cerevisiae expressing PfHsp40, growth rescue, ATP luminescence; growth rescue, % at 12.5 µM; 0.68% of 340,000 active; AID 504582; in the data active = growth rescue above about 28%, passing the limit was not always enough;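 also: yeast W303a lacking pdr1 and pdr3 grown in galactose medium; growth measured after three days at 30 °C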
BJeLR lethal: BJeLR cell viability loss | 0.17% of 300,000 active | BJeLR (HRASV12) viability, CellTiter-Glo ATP luminescence, 48 h | AID 1554 | inhibition, % (concentration not given with the values); in the data active = inhibition above about 50%
Sa ugtP lethal: growth inhibition of S. aureus ugtP deletion strain. S. aureus RN4220 ugtP deletion, OD600 growth, 16 h. growth inhibition, % (test concentration not listed). 0.54% of 330,000 active. AID 1259309; in the data active = growth inhibition above about 68%;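 also: plate controls were untreated wells for no effect and antibiotic for full effect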
CCHF vOTU inh-1: CCHFV vOTU protease inhibition. AID 651958. Pep-AMC fluorescence. 0.55% of 370,000 active. inhibition, % at 11.5 µM; also: 0% = vehicle wells with enzyme and 100% = no enzyme wells
Sa RN4220 lethal: kills Staphylococcus aureus RN4220; inhibition, % (no concentration beside the values); 0.33% of 330,000 active; S. aureus RN4220 growth, OD600, 16 h; in the data active = inhibition above about 85%;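 also: plate controls were untreated cells for no effect and reference antibiotic for full effect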
CCHF vOTU inh-2: confirmation of CCHF virus vOTU protease inhibitors; 17% of 1,900 active; AID 686976; inhibition, % at 11.5 µM; shares compounds with CCHF vOTU inh-1; Recombinant CCHFV vOTU, Pep-AMC fluorescence
Numbers without * were called inactive; . = no result given. In the library only some 1.6% were active in any assay of this set; here they are far more common. Rule as the data show it, unless noted: active = inhibition above about 30%; inactive = the rest.

SMILES	PfHsp40 yeast	BJeLR lethal	Sa ugtP lethal	CCHF vOTU inh-1	Sa RN4220 lethal	CCHF vOTU inh-2
O=C(CN1C(=O)N/C(=C\c2ccccc2OCc2ccc(C(=O)O)cc2)C1=O)Nc1ccc(F)cc1	1	2	-6	32*	7	-12
CC1=NN(Cc2ccccc2)C(=O)C1	-2	1	16	36*	20	-19
Cc1ccccc1NC1=C/C(=N\S(=O)(=O)c2ccc(C(=O)O)cc2)c2ccccc2C1=O	-1	15	-4	107*	5	101*
Cc1cc(C(=O)N/N=C2\CC(=O)c3ccccc32)c(C)n1-c1ccccc1	-1	3	.	30*	.	-5
CCCCNc1c(-c2ccc(SC3CCCCC3)cc2)nc2ccccn12	19	-1	4	-24	-2	.
COc1ccc(CCNC(=O)CSc2nc(N)c(C#N)c(-c3cccs3)c2C#N)cc1OC	0	5	8	32*	5	-4
CCN(C(=O)CSc1nccc(=O)[nH]1)C1CCCCC1	0	.	10	4	3	.
CCc1noc(C)c1C(=O)NC1CC(C)(C)Cc2c1cnn2-c1ccccc1 (stereo not drawn)	-1	-1	.	-11	.	.
O=C(Nc1cccc(Cl)c1)Nc1ccnc(-c2cccnc2)n1	1	-3	-23	32*	-2	-20
COCC(=O)OC1CCn2c1nc1c2C(=O)C(C)=C(NC(C)=O)C1=O (stereo not drawn)	-1	.	.	100*	.	100*
CN=C(Nc1cccnc1)c1cccc(C(F)(F)F)c1	-2	2	12	49*	1	-14
CC(C)(C)c1ccc(S(=O)(=O)Nc2ccc(C(O)(C(F)(F)F)C(F)(F)F)cc2)cc1	.	.	.	49*	.	10
O=c1oc2cc(O)c(Cl)cc2c2ccccc12	4	-1	-9	30*	5	-7
COC(=O)c1ccc(C(NC(=O)OCc2ccccc2)C(F)=CC(C)C(=O)NCc2ccc(OC)c(OC)c2)cc1 (stereo not drawn)	.	.	10	.	2	.
Nn1cnnc1N/N=C/c1ccc(F)cc1	0	11	.	92*	.	-18
COC(=O)c1ccccc1-c1ccc(C(c2c(C)[nH][nH]c2=O)c2c(C)[nH][nH]c2=O)o1	0	3	1	43*	3	-12
COc1cc(C=CC(=O)NNc2c(F)c(F)cc(F)c2F)ccc1OC(F)F	.	.	8	.	0	.
CCCCCC(=O)Nc1cccc(C2=NOC3(C2)CC(C(N)=O)N(C(=O)c2ccccc2)C3)c1 (stereo not drawn)	.	.	5	.	8	.
CCCCC(=Nc1ccc(N)cc1)C1=C(O)C(C(=O)OC)C(C)(C)CC1=O (stereo not drawn)	0	7	8	92*	1	8
CCCCCCCCN1C(=O)[C@@H](CC(=O)NCc2cccc(C(F)(F)F)c2)C[C@@]2(C(=O)OC)C1=C[C@H](C(C)C)O[C@@H]2C1CC1	.	.	.	30*	.	31*
COC(=O)C1=C(c2ccc(OCc3ccccc3)cc2)CC2CCC1N2C(=O)NCCCc1ccccc1 (stereo not drawn)	.	.	4	.	-5	.
CCC(C)C1COCCS(=O)(=O)N1Cc1ccccc1F (stereo not drawn)	.	.	-1	.	4	.
O=C1C(=O)c2ccccc2-c2ccccc21	-3	100*	.	114*	.	96*
COc1ccc(CC(=O)NCC(=O)NN=Cc2sccc2C)cc1	.	.	12	.	6	.
NC(=S)N=Nc1c(O)cc(O)c2[nH]c(=O)ccc12	0	.	.	87*	.	90*
SMILES	PfHsp40 yeast	BJeLR lethal	Sa ugtP lethal	CCHF vOTU inh-1	Sa RN4220 lethal	CCHF vOTU inh-2
CCOc1ccc(NC(=O)CN(C)C(=O)c2ccc(C)o2)cc1OCC	0	-13	10	32*	4	-23
CCN(CC)c1ccc2nc3ccccc3[n+](CC)c2c1	-1	40	.	.	.	.
CSc1ccc(C=NNC(=O)CC(=O)NC(C)C)cc1	.	.	0	.	1	.
Cc1oc2c(c1C(=O)N1CCC(C)CC1)C(=O)c1ccccc1C2=O	.	42	25	32*	28	16
CC1=NN(c2cccc([N+](=O)[O-])c2)C(=O)C1	0	-3	1	13	0	.
O=C(NCc1ccccc1)C(=O)c1cn(CC(=O)N2CCOCC2)c2ccccc12	-1	-2	2	35*	-1	-9
O=C1CCCCCCCN1Cc1ccccc1	2	-5	4	-10	1	.
